Reference: PubChem BioAssay (NCATS)
“And” between values parts separate entries of the source, which are not always exact repeats. Equal values may be shown once. Records with an inconclusive call do not appear. The source made the active and inactive calls. Unless noted, calls come from the whole dose curve; as a rule, active = well fitted curve in the direction sought with a large enough effect; inconclusive = small, poorly fitted or top-dose-only effect, or another doubt; inactive = no such curve, though single readings can be large; an effect the other way counts as inactive or inconclusive.

Legend:
[1] = biological target: Voltage-gated inwardly rectifying potassium channel KCNH2 (Homo sapiens) (UniProt Q12809); test: qHTS Assay for Small Molecule Inhibitors of the Human hERG Channel Activity (AID 588834);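 note: top concentration of the series differs between compounds; % is set by controls: 0 for no effect and ±100 for the full control effect; lower thallium flux fluorescence means stronger hERG block; nearly all actives have a fitted effect of over 50% in size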
Chain of Voltage-gated inwardly rectifying potassium channel KCNH2 (Homo sapiens) (Q12809 whole entry, looked up): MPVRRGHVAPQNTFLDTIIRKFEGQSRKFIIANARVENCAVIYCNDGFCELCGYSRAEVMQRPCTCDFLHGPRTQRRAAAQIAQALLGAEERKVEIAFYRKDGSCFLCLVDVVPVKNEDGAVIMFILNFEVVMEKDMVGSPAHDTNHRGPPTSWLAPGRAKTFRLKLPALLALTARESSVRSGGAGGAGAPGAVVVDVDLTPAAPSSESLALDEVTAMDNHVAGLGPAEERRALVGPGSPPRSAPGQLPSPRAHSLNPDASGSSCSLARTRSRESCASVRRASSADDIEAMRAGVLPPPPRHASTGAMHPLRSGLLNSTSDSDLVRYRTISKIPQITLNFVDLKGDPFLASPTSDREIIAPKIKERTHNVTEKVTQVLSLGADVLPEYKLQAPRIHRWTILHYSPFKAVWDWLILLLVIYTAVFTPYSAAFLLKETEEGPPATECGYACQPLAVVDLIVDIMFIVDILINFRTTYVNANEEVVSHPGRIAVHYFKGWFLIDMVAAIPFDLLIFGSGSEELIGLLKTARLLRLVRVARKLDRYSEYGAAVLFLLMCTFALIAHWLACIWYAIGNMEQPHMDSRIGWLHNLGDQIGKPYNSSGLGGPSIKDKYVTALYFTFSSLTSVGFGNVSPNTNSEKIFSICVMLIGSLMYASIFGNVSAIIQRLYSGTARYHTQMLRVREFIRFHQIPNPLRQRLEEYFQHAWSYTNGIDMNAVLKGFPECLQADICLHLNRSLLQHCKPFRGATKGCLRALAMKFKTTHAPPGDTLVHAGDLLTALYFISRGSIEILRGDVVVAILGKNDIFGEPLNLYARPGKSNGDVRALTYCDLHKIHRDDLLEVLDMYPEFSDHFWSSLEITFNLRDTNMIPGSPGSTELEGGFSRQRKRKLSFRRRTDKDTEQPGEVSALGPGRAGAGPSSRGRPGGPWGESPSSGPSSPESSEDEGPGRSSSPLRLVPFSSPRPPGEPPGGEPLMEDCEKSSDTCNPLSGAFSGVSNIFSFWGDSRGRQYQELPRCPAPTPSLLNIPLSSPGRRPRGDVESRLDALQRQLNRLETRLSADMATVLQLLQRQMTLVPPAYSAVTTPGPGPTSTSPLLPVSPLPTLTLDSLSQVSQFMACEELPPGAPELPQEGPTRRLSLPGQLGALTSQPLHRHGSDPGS
How it was run: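 U2OS cells BacMam-transduced with hERG, 2000 cells/well, compound ~10 min at 37 °C before stimulation buffer. FluxOR thallium flux fluorescence read kinetically on FDSS; decrease indicates block; AC50 from Hill fits.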

[2] = qHTS assay for small molecule agonists of the antioxidant response element (ARE) signaling pathway (AID 651741; active = well fitted activation curve with a large enough effect in the signal ratio; the % refers to the signal ratio; note: % of control where 0% means no effect)
How it was run: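 Quantitative HTS in HepG2 cells stably expressing an ARE-beta-lactamase reporter; 16 h compound exposure at 37 C, followed by 2 h room-temperature incubation with LiveBLAzer B/G FRET substrate and fluorescence measurement.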

[3] = qHTS assay for small molecule activators of the p53 signaling pathway (AID 651743; active = well fitted activation curve with a large enough effect in the signal ratio, not every such curve was filed as active; the % refers to the signal ratio; note: series mostly up to about 92 µM; % of control where 0% means no effect); conditions: HCT-116 p53RE-bla, beta-lactamase FRET ratio, 16 h; activation: active compounds read high
How it was run: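 Read-out is fluorescence intensity from the LiveBLAzer B/G FRET substrate, added for 2 hours at room temperature after HCT-116 p53RE-bla cells had been incubated with compounds for 16 hours at 37 C.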

[4] = qHTS assay for small molecule activators of the nuclear factor-kappa B (NF-kB) signaling pathway (AID 651749; active = well fitted activation curve with a large enough effect in the signal ratio; the % refers to the signal ratio; note: series mostly up to about 77 µM; % of control where 0% means no effect); conditions: NF-kB-bla ME-180 cells, beta-lactamase FRET ratio, 16 h; activation: active compounds read high
How it was run: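 Readout: beta-lactamase reporter driven by an NF-kB response element, detected fluorescently as loss of FRET. Cells were the ME-180 line, treated 16 hr at 37C with pin-transferred compound.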

[5] = qHTS assay for small molecule disruptors of the mitochondrial membrane potential - 5 hr assay (AID 651755; calls by dose curve; note: % is set by controls: 0 for no effect and ±100 for the full control effect; nearly all actives have a fitted effect of over 40% in size)
How it was run: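 HepG2, 2,000 cells/well, overnight attach; cpd or DMSO 5 hr, 37C/5% CO2; Mito-MPS 30 min 37C; fluor 490/535 + 540/590 nm.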

[6] = biological target: Tumor necrosis factor (Homo sapiens) (UniProt P01375); test: qHTS assay to identify small molecules that stimulate Tumor Necrosis Factor-alpha (TNF-alpha) secretion (AID 651757; active = well fitted curve in the direction sought with a large enough effect in the signal ratio; the % refers to the signal ratio; note: 0% is about no effect)
Chain of Tumor necrosis factor (Homo sapiens) (P01375 whole entry, looked up): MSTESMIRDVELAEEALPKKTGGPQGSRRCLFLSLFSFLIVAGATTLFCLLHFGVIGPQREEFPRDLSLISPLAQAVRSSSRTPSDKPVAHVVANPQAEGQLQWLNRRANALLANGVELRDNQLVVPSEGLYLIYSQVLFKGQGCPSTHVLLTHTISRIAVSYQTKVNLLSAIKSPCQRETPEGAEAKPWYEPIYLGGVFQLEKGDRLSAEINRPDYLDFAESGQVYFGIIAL
How it was run: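 Read-out is HTRF, a TR-FRET sandwich of cryptate- and XL665-labeled anti-TNF-alpha antibodies detecting cytokine secreted by THP-1 cells. Cells had been incubated with test compounds at 37 C for 17 hrs beforehand.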

[7] = qHTS assay to identify small molecules that stimulate interleukin-8 (IL-8) secretion (AID 651758; active = well fitted activation curve with a large enough effect in the signal ratio; the % refers to the signal ratio; note: 0% is about no effect)
How it was run: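 Secreted IL-8 measured by TR-FRET sandwich (cryptate and XL665 antibodies) from THP-1 cells exposed to compound overnight (16 hrs, 37 C).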

[8] = qHTS assay for environmental chemicals that activate the Aryl hydrocarbon Receptor (AhR) signaling pathway (AID 651777); conditions: 1A2-DRE human hepatoma cells, luciferase, 24 h; activation: active compounds read high; note: % of control where 0% means no effect; nearly all actives have a fitted effect of over 15% in size
How it was run: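 Quantitative HTS in stably transfected human liver-derived cells whose luciferase gene sits downstream of the CYP1A2 promoter and dioxin response element. After 24 hr exposure at 37 C, One-Glo luminescence was measured.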

[9] = biological target: Peroxisome proliferator-activated receptor alpha (Homo sapiens) (UniProt Q07869); test: qHTS assay for small molecule agonists of the peroxisome proliferator-activated receptor alpha (PPARalpha) signaling pathway (AID 651778); conditions: PathHunter PPARalpha complementation, chemiluminescence, 6 h; active compounds read high; note: % of control where 0% means no effect
Chain of Peroxisome proliferator-activated receptor alpha (Homo sapiens) (Q07869 whole entry, looked up): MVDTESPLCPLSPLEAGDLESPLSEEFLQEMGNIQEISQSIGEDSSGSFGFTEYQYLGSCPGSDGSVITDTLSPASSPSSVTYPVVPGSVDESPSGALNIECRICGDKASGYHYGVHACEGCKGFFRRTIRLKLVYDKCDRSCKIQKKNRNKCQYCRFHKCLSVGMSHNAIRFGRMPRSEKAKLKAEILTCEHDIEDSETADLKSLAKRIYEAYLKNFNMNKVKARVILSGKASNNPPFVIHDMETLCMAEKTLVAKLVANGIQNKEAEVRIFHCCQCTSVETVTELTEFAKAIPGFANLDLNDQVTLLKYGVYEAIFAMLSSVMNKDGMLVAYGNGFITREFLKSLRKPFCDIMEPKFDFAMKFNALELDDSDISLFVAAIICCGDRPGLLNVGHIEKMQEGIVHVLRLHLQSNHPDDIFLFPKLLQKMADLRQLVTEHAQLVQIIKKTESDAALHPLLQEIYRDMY
How it was run: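 Chemiluminescence from complemented enzyme reported PPARalpha activation in cells after 6 hr of compound treatment at 37 C. The detection reagent was incubated for 60 min at room temperature, and compounds were scored as agonists.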

[10] = biological target: Nuclear receptor ROR-gamma (Homo sapiens) (UniProt P51449); test: qHTS assay for small molecule antagonists of the retinoid-related orphan receptor gamma (ROR-gamma) signaling pathway (AID 651802);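 note: luciferase reporter luminescence driven by ROR response element; series mostly up to about 92 µM; % is set by controls: 0 for no effect and ±100 for the full control effect; nearly all actives have a fitted effect of over 60% in size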
Chain of Nuclear receptor ROR-gamma (Homo sapiens) (P51449 whole entry, looked up): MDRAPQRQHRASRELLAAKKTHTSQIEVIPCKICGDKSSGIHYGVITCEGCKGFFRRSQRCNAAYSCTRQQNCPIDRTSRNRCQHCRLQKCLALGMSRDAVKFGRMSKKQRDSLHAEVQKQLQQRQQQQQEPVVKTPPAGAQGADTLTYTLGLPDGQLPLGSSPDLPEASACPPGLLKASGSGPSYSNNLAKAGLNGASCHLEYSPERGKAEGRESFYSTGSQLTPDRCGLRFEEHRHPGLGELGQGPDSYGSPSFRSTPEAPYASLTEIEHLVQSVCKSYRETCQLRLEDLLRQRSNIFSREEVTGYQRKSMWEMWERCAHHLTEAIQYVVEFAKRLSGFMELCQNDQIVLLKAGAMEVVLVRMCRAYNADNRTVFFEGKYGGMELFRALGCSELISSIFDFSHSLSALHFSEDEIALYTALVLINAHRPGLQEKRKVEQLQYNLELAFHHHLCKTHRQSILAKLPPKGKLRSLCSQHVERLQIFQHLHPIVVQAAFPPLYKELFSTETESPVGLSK
How it was run: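 CHO, TET-inducible ROR + RORE-LUC reporter, 1536-well qHTS. Compound pinned, doxycycline added, 16hr 37C/5% CO2. ONE-Glo, 30 min RT, luminescence; signal drop scored as antagonism.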

[11] = qHTS assay for small molecule agonists of the antioxidant response element (ARE) signaling pathway measured by Nrf2-dependant transcriptional activity (AID 720636; active = well fitted curve in the direction sought with a large enough effect in the repeat runs; an effect the other way counts as inactive or inconclusive; note: % of control where 0% means no effect)
How it was run: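 Quantitative HTS format in HepG2 cells stably expressing an ARE-luciferase reporter; 16 hr compound treatment at 37 C, luciferase signal detected with ONE-Glo.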

[12] = qHTS assay for small molecule antagonists of the retinoid-related orphan receptor gamma (ROR-gamma) signaling pathway - cell viability counter screen (AID 720652; active = well fitted curve in the direction sought with a large enough effect in the repeat runs; an effect the other way counts as inactive or inconclusive;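 note: series mostly up to about 92 µM; compound exposure lasted 16 hr before ATP read; % is set by controls: 0 for no effect and ±100 for the full control effect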)
How it was run: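 Luminescence from CellTiter-Glo after 30 min at room temperature reported cellular ATP as the cytotoxicity measure. Cells were the CHO reporter line with doxycycline-induced ROR-gamma expression, exposed to compound for 16 hr at 37 C.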

[13] = qHTS assay for small molecule agonists of the antioxidant response element (ARE) signaling pathway measured by Nrf2-dependant transcriptional activity - cell viability counter screen (AID 720653; active = well fitted curve in the direction sought with a large enough effect in the repeat runs; an effect the other way counts as inactive or inconclusive; note: % is set by controls: 0 for no effect and ±100 for the full control effect); conditions: ARE-bla HepG2 viability, CellTiter-Glo ATP luminescence, 16 h; active compounds read low
How it was run: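 Cytotoxicity counter screen: intracellular ATP quantified by CellTiter-Glo luminescence in the same ARE-bla HepG2 plates, after 16 h compound exposure and a 2 h beta-lactamase substrate step.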

[14] = qHTS assay for cell viability of HEK293 cells (AID 743288); conditions: ATP luminescence (CellTiter-Glo), 18 h; max response: active compounds read low; note: % is set by controls: 0 for no effect and ±100 for the full control effect; nearly all actives have a fitted effect of over 50% in size
How it was run: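 Parental HEK293 cells, 2,000 per well, preincubated at least 5 h at 37 C, then exposed to compounds in DMSO for 18 h at 37 C. Viability by CellTiter-Glo ATP luminescence after 30 min at room temperature.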

[15] = qHTS assay for cell viability of the p53RE-bla HCT-116 cell line (AID 743292); note: % is set by controls: 0 for no effect and ±100 for the full control effect; nearly all actives have a fitted effect of over 55% in size
How it was run: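 Viability of compound-treated p53RE-bla HCT-116 cells is taken from ATP-dependent luciferase luminescence. Treatment lasts 16 h at 37 C after a 5 h settling period; detection follows 30 min at room temperature.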

[16] = biological target: Rap guanine nucleotide exchange factor 3 (Homo sapiens) (UniProt O95398); test: Confirmatory qHTS for antagonist of cAMP-regulated guanine nucleotide exchange factor 3 (EPAC1) (AID 1645880);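 note: plate controls were DMSO only for no effect and full effect of the ATA control for full effect; nearly all actives have a fitted effect of over 55% in size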
Chain of Rap guanine nucleotide exchange factor 3 (Homo sapiens) (O95398 whole entry, looked up): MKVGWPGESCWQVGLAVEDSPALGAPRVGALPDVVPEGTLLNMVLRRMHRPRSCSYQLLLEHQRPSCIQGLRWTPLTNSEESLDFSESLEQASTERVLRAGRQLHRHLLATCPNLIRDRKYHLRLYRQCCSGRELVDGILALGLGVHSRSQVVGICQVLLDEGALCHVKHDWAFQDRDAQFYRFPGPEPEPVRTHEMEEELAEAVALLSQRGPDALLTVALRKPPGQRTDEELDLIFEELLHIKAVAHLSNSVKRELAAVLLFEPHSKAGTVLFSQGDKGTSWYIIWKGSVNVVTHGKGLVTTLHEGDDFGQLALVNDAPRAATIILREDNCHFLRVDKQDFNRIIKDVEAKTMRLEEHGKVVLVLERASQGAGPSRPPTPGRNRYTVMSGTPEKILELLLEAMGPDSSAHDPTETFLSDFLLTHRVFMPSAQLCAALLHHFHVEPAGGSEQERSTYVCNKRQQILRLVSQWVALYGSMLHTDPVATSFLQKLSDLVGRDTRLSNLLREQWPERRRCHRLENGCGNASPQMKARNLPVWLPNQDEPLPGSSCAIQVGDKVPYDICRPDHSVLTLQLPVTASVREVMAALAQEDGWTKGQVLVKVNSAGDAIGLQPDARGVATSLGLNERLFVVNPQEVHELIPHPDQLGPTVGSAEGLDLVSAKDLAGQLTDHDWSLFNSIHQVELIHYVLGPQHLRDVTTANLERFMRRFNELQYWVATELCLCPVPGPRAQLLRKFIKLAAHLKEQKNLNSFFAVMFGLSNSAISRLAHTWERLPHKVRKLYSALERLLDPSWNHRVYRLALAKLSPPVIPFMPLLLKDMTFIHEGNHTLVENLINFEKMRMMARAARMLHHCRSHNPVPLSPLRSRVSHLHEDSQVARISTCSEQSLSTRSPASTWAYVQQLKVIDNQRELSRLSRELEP
How it was run: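 Nucleotide exchange uses 100 nM EPAC1, 250 nM RAP1B-BODIPY-GDP and 50 uM GDP, with compounds in a concentration-titration series. After 5 min at room temperature, fluorescence (480 nm ex/540 nm em) is read every 5 min for 30 min. Data are normalized to control ATA and DMSO.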

[17] = biological target: Rap guanine nucleotide exchange factor 3 (Homo sapiens) (UniProt O95398); test: Confirmatory qHTS for agonist of cAMP-regulated guanine nucleotide exchange factor 3 (EPAC1) (AID 1645881);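 note: EPAC1 catalysed release of BODIPY-GDP from Rap1B seen as fluorescence loss; 100% = effect of cAMP agonist control; nearly all actives have a fitted effect of over 75% in size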
[18] = biological target: Rap guanine nucleotide exchange factor 4 (Homo sapiens) (UniProt Q8WZA2); test: Confirmatory qHTS for agonist of cAMP-regulated guanine nucleotide exchange factor 4 (EPAC2) (AID 1645884);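 note: nucleotide exchange releases bodipy-GDP from Rap1 and this lowers its fluorescence; % is set by controls: 0 for no effect and ±100 for the full control effect; nearly all actives have a fitted effect of over 65% in size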
Chain of Rap guanine nucleotide exchange factor 4 (Homo sapiens) (Q8WZA2 whole entry, looked up): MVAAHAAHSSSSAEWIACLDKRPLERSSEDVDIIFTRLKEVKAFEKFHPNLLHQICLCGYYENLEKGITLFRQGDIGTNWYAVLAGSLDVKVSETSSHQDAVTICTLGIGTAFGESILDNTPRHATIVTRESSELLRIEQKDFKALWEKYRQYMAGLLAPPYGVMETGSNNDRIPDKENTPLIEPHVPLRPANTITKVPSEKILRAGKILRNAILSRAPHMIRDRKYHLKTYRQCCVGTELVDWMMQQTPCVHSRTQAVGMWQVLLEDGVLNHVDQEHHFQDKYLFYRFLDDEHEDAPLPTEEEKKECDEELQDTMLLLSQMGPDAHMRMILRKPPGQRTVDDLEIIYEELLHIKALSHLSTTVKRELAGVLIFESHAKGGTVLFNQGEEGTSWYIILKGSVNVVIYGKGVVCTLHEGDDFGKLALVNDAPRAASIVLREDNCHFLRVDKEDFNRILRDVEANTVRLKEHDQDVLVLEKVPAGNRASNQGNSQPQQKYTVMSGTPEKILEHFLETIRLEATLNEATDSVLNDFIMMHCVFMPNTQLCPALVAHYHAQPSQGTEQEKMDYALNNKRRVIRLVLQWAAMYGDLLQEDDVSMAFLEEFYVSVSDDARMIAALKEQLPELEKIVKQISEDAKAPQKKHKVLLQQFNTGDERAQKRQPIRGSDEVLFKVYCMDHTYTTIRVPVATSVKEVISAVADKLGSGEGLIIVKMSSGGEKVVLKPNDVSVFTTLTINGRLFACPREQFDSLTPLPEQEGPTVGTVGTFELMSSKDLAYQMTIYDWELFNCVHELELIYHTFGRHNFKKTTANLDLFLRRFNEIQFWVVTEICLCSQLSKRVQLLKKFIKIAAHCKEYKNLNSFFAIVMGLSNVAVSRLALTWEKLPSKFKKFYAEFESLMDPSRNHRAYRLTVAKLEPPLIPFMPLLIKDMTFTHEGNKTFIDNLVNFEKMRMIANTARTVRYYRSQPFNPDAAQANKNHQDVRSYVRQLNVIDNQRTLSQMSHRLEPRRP

[19] = biological target: Rap guanine nucleotide exchange factor 4 (Homo sapiens) (UniProt Q8WZA2); test: Confirmatory qHTS for antagonist of cAMP-regulated guanine nucleotide exchange factor 4 (EPAC2) (AID 1645885); note: % is set by controls: 0 for no effect and ±100 for the full control effect; nearly all actives have a fitted effect of over 25% in size
[20] = biological target: Rap guanine nucleotide exchange factor 3 (Homo sapiens) (UniProt O95398); test: Counterscreen qHTS for antagonist of cAMP-regulated guanine nucleotide exchange factor 3 (EPAC1) (AID 1645888);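 note: fluorescence loss as bound BODIPY-GDP is released from Rap1B; % of control where 0% means no effect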
How it was run: (§1)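 Rap1B-BODIPY-GDP 250 nM + GDP 50 uM; cpds 7-pt, final 9.74 nM–152 uM (activator mode) or from 7.32 nM upwards (inhibitor mode); RT; FI 480/540 nm at 5 and 30 min, then ± cAMP, reread.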

[21] = biological target: Rap guanine nucleotide exchange factor 3 (Homo sapiens) (UniProt O95398); test: Counterscreen qHTS for agonist of cAMP-regulated guanine nucleotide exchange factor 3 (EPAC1) (AID 1645889); note: % of control where 0% means no effect; nearly all actives have a fitted effect of over 40% in size
How it was run: as §1

[22] = biological target: Nuclear receptor subfamily 1 group I member 2 (Rattus norvegicus) (UniProt Q9R1A7); test: qHTS assay for small molecule activators of the rat pregnane X receptor (rPXR) signaling pathway (AID 651751; call rule not given here; note: 0% is about no effect); conditions: rPXR reporter cells, luciferase (One-Glo), 24 h
Chain of Nuclear receptor subfamily 1 group I member 2 (Rattus norvegicus) (Q9R1A7 whole entry, looked up): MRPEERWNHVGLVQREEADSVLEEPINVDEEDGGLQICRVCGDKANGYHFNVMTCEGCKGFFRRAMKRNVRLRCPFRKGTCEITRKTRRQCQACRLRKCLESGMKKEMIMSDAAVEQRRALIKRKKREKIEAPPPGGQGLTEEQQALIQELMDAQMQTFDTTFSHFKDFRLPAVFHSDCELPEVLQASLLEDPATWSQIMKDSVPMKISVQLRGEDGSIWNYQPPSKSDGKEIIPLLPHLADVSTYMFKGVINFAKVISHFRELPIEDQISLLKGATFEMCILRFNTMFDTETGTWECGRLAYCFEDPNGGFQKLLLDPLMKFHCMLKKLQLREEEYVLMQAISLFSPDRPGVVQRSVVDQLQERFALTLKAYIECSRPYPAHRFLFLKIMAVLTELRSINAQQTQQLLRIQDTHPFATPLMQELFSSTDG

[23] = qHTS assay for small molecule activators of the human pregnane X receptor (PXR) signaling pathway (AID 720659; call rule not given here; note: 0% is about no effect)

CCCOC(=O)c1ccccc1C(=O)OCCC
inactive: Potency [1] | Potency [2] | activation [3] -4.2% and 2.37% | activation [4] -0.812% and -1.55% | Potency [5] | outcome [6] | Potency [7] | activation [8] -1.57% and -0.202% | max response [9] -3.23% and -0.333% | Potency [10] | outcome [11] | Potency [12] | max response [13] 2.53% and -0.566% | max response [14] -2.21% and -12.8% | Potency [15] | Potency [16] | Potency [17] | activation [18] -6.75% [at 17.1 µM, percent relative to cAMP agonist control] | activity change, negative = inhibition [19] -25.7% [at 12.7 µM] | activity change, negative = inhibition [20] -2.66% [at 30.8 µM] | activation [21] 23.9% [at 30.8 µM] | max response [22] 4.44% and -1.18% | outcome [23]
